Measured values published in PubChem BioAssay AID720706 (Broad Institute, 2013).
Where “and” joins values, the source holds several entries; their conditions need not be identical. Identical values can stand only once. Hit rate of the full screen: of about 350,000 compounds, about 5,500 (1.6%) were called active.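 Rule for the calls: active = significant combined selectivity score with lowered wild-type GFP, culture density cut under 30%, mutant RFP and density less affected; inactive = any of these conditions unmet.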 The entries come from a sample that favours actives as a whole.

Test: reduced GFP signal of wild-type E. coli, primary screen, bacterial rRNA inhibitor project, GFP/RFP fluorescence, OD600, single point (AID 720706)
Conditions: E. coli WT GFP vs humanized-ribosome RFP mutants, 24 h; GFP signal change (wild-type ribosome): stronger effect = lower value, DMSO median 0, no signal -100; OD600 change: measured here: OD600 growth, DMSO median 0, no signal -100; RFP signal change: measured here: RFP humanized mutant strains, DMSO median 0, no signal -100, concentration not given here

SMILES | GFP signal change (wild-type ribosome) | OD600 change | RFP signal change
C[C@@H]1CN([C@H](C)CO)C(=O)c2ccccc2-c2ccccc2CO[C@H]1CN(C)S(=O)(=O)c1ccsc1 | -0.618% (inactive) | -1.1% | -2.79%
COc1ccc(NCCc2ccccn2)cc1 | 12.7% (inactive) | 10.1% | 9.18%
CCCN(C)C[C@H]1OCCCC[C@@H](C)Oc2ccc(NC(=O)Nc3ccc(F)cc3)cc2C(=O)N([C@@H](C)CO)C[C@H]1C | -3.85% (inactive) | -9.95% | 3.72%
O=C(C[C@@H]1CC[C@@H](NC(=O)C2CCOCC2)[C@H](CO)O1)NCC1CC1 | 0.615% (inactive) | 0.519% | -2.58%
COc1ccccc1CNC(=O)C[C@@H]1C[C@H]2c3cc(NC(=O)CN(C)C)ccc3O[C@H]2[C@@H](CO)O1 | 0.305% (inactive) | -4.08% | -3.75%
C=CCN(c1ccccc1C(=O)NCC(=O)OCC)S(=O)(=O)c1ccc(C)cc1 | 5.68% (inactive) | -1.3% | 1.08%
O=C(C[C@H]1C=C[C@H](NC(=O)C2CCC2)[C@H](CO)O1)NCCCN1CCOCC1 | 1.78% (inactive) | 4.36% | -0.385%
C[C@@H]1CN([C@H](C)CO)C(=O)c2cc(-c3cncnc3)cnc2O[C@@H]1CN(C)Cc1ccc(Oc2ccccc2)cc1 | 1.64% (inactive) | 8.99% | 0.949%
CCC(C)(C)NC(=O)/C=C/c1cc(OC)c(OC)c(S(=O)(=O)N2CCc3ccccc32)c1 | 25% (inactive) | 13.4% | -10.2%
CC(=O)Nc1ccc(OC(=O)COc2ccc(Br)cc2)cc1 | 18.1% (inactive) | 16.8% | 1.93%
C[C@@H]1CN([C@H](C)CO)C(=O)c2cccc(NC(=O)Nc3ccc4c(c3)OCO4)c2O[C@H]1CN(C)S(=O)(=O)c1ccccc1 | -2.91% (inactive) | -5.67% | -1.37%
CC(=O)Nc1ccc(S(=O)(=O)N2CCN(c3ccc([N+](=O)[O-])c(NCCN4CCOCC4)c3)CC2)cc1 | -2.32% (inactive) | 3% | 1.54%
COc1ccc(-c2ccc3c(c2)C2CC3CCN2CCC#N)cc1 (stereo not given) | -28.2% (active) | -19.1% | -3.22%
COCC(=O)N1CC2(C1)CN(C(=O)COC)[C@@H](CO)c1c2c2ccc(OC)cc2n1C | 4.63% (inactive) | 7.89% | 0.659%
c1ccc(C(=NNc2nc3ccccc3s2)c2ccccn2)cc1 | -3.87% (inactive) | -7.96% | 1.5%
CC(C)(C)c1ccc(CCC2OCC(CN3CCOCC3)O2)cc1 (stereo not given) | -33.2% (active) | -11.3% | -5.34%
C[C@@H]1CCCCO[C@@H](CN(C)C(=O)c2ccccc2)[C@H](C)CN([C@@H](C)CO)C(=O)c2cc(NS(=O)(=O)c3cn(C)cn3)ccc2O1 | 4.03% (inactive) | 4.12% | -1.99%
S=C(Nc1ccc(Br)cc1Cl)N1CCC2(CC1)OCCO2 | -18.4% (inactive) | -20.4% | -6.29%
CCOc1ccc(C2C3=C(CCCC3=O)N(CC(=O)O)C3=C2C(=O)CCC3)cc1 | 17.4% (inactive) | 6.44% | -0.227%
C/C=C/c1ccc([C@H]2[C@@H](CO)N(C(=O)Cc3ccncc3)[C@@H]2CNC(C)=O)cc1 | 1.54% (inactive) | 6.92% | -0.347%

SMILES | GFP signal change (wild-type ribosome) | OD600 change | RFP signal change
CN(C)CC(=O)N1[C@H](C#N)[C@H](c2ccccc2-c2cccc(C(=O)N(C)C)c2)[C@@H]1CO | 3.14% (inactive) | 9.94% | -2.26%
O=C(c1ccccc1F)N1CC(=O)N2[C@H](CO)[C@@H](c3ccc(-c4cccnc4)cc3)[C@H]2C1 | 4.23% (inactive) | 20.3% | 2.58%
COCC(=O)Nc1ccc2c(c1)C(=O)N(C)C[C@H](OC)[C@@H](C)CN(CCc1ccccc1)[C@@H](C)CO2 | -2.84% (inactive) | -4.45% | -1.3%
CN(C(=O)CN(CCO)CC(=O)N(C)C(C)(C)Cc1ccccc1)C(C)(C)Cc1ccccc1 | -31.9% (inactive) | -35.7% | -7.29%
O=C(CCc1ccccc1)Nc1ncc([N+](=O)[O-])s1 | -42.5% (active) | -20.7% | 2.67%
CCn1c(O)c(N=NC(=O)c2cccc(S(=O)(=O)N3CCCCC3)c2)c2ccccc21 | -23.6% (active) | -16.1% | -4.79%
COc1ccc2c3c(n(C)c2c1)[C@@H](CO)N(C)CC31CN(S(=O)(=O)c2cccs2)C1 | 0.733% (inactive) | -9.82% | -0.435%
CC[C@H]1OC(=O)[C@H](C)[C@@H](O[C@H]2C[C@@](C)(OC)[C@@H](O)[C@H](C)O2)[C@H](C)[C@@H](O[C@@H]2O[C@H](C)C[C@H](N(C)C)[C@H]2O)[C@](C)(O)C[C@@H](C)[C@@H]2N[C@@H](COCCOC)O[C@H]([C@H]2C)[C@]1(C)O | -22.6% (active) | -9.78% | 5.64%
CC[C@H]1CC=CC[C@@H](C)Oc2ccccc2C(=O)N(C)[C@H](Cc2ccccc2)C(=O)N1 (mixture of isomers) | -6.4% (inactive) | -38% | -3.29%
CN1c2ccc(-c3ccccc3)cc2[C@@H]2[C@@H](CCN2C(=O)NC2CCCC2)[C@H]1CO | -26.6% (inactive) | -47.4% | 16.9%
CNC[C@H]1OCCCC[C@H](C)Oc2ccc(NS(=O)(=O)c3ccc(Cl)cc3)cc2C(=O)N([C@@H](C)CO)C[C@@H]1C | 3.9% (inactive) | 3.87% | 0.215%
O=C(NC(=S)Nc1ccc(Cl)cc1Cl)C1CC1 | -7.95% (inactive) | -11.5% | 2.17%
C[C@@H]1CN([C@@H](C)CO)C(=O)CCCn2nncc2CO[C@H]1CN(C)Cc1ccc(C(F)(F)F)cc1 | -3.59% (inactive) and 7.37% (inactive) | -1.83% and 9.18% | 2.44% and -0.538%
CC12CCC(=O)C=C1CCC1C2C(O)CC2(C)C1CCC2(O)C(O)CO (stereo not given) | 8.19% (inactive) | 4.56% | 4.01%
COC(=O)C[C@H]1C[C@H]2c3cc(NC(=O)NC4CCCCC4)ccc3O[C@H]2[C@H](CO)O1 | 3.18% (inactive) | 0.77% | 1.45%
COc1cccc(Cn2cc(/C=N/NC(=O)c3cc(O)cc(O)c3)c3ccccc32)c1 | -27.3% (active) | -17.9% | 2.51%
CCNC(=O)[C@@H]1[C@@H](CO)[C@@H]2Cn3c(ccc(-c4ccncc4)c3=O)[C@@H]2N1Cc1cc(F)ccc1F | 2.37% (inactive) | 8.82% | 1.07%
CN(C)CCCNC(=O)C[C@H]1C=C[C@@H](NC(=O)Cc2cccnc2)[C@H](CO)O1 | -1.21% (inactive) | 6.35% | -1.98%
O=C(/C=C/c1ccc(OCc2c(F)cccc2Cl)cc1)N1CCOCC1 | -49% (inactive) | -72.9% | -13.9%
O=C(NCCS(=O)(=O)N1CCN(c2ccccc2F)CC1)c1ccc(Br)o1 | -32% (active) | -25.8% | -5.03%
